Source: PubChem
The list is not random: actives were taken first. Their share in the collection is about 1.2%.
DSG3 Ab inh = inhibitors of pemphigus antibody binding to DSG3, primary screen, biochemical, bead-based, flow cytometry, scFv-GFP; Desmoglein-3 (Homo sapiens), P32926; DSG3-coupled beads, scFv-anti-DSG3-GFP binding; hits give low values; binding (percent of control), % at 10 µM; actives 0.48% (n = 310,000);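 active means binding more than 3 SD below its plate's average and above zero; inconclusive means below that plate limit but binding exactly zero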;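 further: hits lower antibody fragment binding to DSG3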
Target sequence (P32926 whole entry, looked up, the tested form may be a part): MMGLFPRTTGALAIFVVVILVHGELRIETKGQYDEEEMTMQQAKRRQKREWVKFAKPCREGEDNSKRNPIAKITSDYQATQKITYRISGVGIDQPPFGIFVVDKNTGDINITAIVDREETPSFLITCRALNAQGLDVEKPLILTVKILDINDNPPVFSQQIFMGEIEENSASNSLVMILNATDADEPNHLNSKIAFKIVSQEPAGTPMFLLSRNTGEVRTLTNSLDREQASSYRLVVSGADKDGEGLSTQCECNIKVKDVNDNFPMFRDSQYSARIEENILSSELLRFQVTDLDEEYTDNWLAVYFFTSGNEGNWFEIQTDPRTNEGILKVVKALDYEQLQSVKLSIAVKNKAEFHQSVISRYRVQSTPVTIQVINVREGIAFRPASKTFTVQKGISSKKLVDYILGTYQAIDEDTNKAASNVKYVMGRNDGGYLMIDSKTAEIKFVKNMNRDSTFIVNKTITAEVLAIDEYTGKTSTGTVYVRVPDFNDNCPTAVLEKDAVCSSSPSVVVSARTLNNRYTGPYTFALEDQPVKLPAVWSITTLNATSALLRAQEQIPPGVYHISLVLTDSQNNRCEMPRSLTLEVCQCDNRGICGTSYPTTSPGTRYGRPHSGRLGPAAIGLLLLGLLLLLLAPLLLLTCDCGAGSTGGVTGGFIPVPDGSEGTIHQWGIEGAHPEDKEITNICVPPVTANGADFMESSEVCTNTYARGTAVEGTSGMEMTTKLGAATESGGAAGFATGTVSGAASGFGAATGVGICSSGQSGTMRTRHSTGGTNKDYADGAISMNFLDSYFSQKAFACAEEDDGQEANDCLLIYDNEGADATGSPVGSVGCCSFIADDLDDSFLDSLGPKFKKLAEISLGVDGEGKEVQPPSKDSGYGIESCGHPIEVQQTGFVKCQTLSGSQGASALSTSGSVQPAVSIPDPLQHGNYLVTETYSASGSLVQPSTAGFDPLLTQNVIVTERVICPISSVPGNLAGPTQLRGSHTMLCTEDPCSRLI
AGP1-GFP MLPCN = modulators of AGP1-GFP expression in yeast TOR pathway, primary screen, cell-based, multiplex flow cytometry, S. cerevisiae, MLPCN library; 3 h; GFP as percent of DMSO wells; GFP response vs DMSO, % at 10 µM; actives 0.02% (n = 320,000); AID 2066, 2009;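 active means GFP response relative to DMSO above a set limit, near screen average plus 3 SD, cut at about 150% in these data; inconclusive means fewer than 70 cells counted for the yeast strain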;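 further: median GFP channel fluorescence of the gated AGP1 strain per well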
MEP2 TOR yeast = modulators of MEP2-GFP levels in yeast, primary screen, S. cerevisiae, multiplex flow cytometry, MLPCN library; S. cerevisiae MEP2-GFP strain, 3 h; 100% = DMSO control level; GFP response vs DMSO, % at 10 µM; actives 0.51% (n = 330,000); AID 2016, 2009;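 active means GFP response versus DMSO above a set limit, roughly screen mean plus 3 SD, cut at about 180% in these data; inconclusive means fewer than 70 cells counted for a yeast strain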;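 further: median GFP fluorescence of the barcode-gated MEP2-GFP cells per well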
CIT2-GFP yeast = modulators of CIT2-GFP expression in yeast, primary screen, S. cerevisiae, GFP fusion, multiplex flow cytometry, MLPCN library; S. cerevisiae CIT2-GFP strain, 3 h; 100 means same as DMSO wells; actives 0.065% (n = 320,000); AID 2029, 2009; GFP response vs DMSO, % at 10 µM;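 active means GFP response relative to DMSO above a set limit, near the screen mean plus 3 SD, cut at about 150% in these data; inconclusive means Fewer than 70 cells measured for a yeast strain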;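 further: ratio of well median GFP fluorescence to mean of DMSO wells on the plate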
LAP4-GFP MLPCN = modulators of LAP4-GFP expression in yeast, primary screen, S. cerevisiae, multiplex flow cytometry, MLPCN library. GFP response vs DMSO, % at 10 µM. 3 h; median GFP as percent of DMSO wells. actives 0.34% (n = 320,000);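 active means GFP response vs DMSO above a set limit, about the screen mean plus 3 SD, cut at about 150% in these data; inconclusive means under 70 cell events counted for the yeast strain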
RPL19A TOR yeast = RPL19A-GFP expression modulators in yeast, primary screen, cell-based, S. cerevisiae, multiplex flow cytometry, MLPCN; S. cerevisiae RPL19A-GFP strain, 3 h; hits give low values; percent response vs DMSO, % at 10 µM; actives 0.3% (n = 330,000);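 active means percent response vs DMSO below 50%; inconclusive means fewer than 70 events counted for the yeast strain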;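 further: median channel GFP fluorescence of the barcoded RPL19A-GFP strain; ratio of sample median GFP to plate DMSO average so 100% = DMSO; lower means less RPL19A-GFP as with rapamycin TOR inhibition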
LAP4 cherry2 = LAP4-GFP expression modulators in yeast, confirmation, cell-based, second cherry pick, flow cytometry; AID 2621, 2010; S. cerevisiae LAP4-GFP strain, 3 h; actives 20% (n = 590); shares compounds with LAP4-GFP MLPCN; GFP response vs DMSO, % at 10 µM;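 active means GFP signal as percent of the solvent control above about 150%, meaning raised reporter expression, limit read from the data; inconclusive means fewer than 70 cells counted in the well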;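 further: ratio of well median GFP fluorescence to plate DMSO mean so 100% = DMSO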
MEP2 cherry2 = modulators of MEP2-GFP levels in yeast, confirmation, S. cerevisiae, flow cytometry GFP, second cherry picks | S. cerevisiae MEP2-GFP strain, 3 h | actives 10% (n = 590) | GFP response vs DMSO, % at 10 µM | shares compounds with LAP4-GFP MLPCN;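 active means GFP signal above 150% of the solvent control wells, that is a rise of more than half; inconclusive means fewer than 70 yeast cells counted in the well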;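 further: median channel GFP fluorescence of all gated yeast cells per well; ratio of median GFP to plate DMSO average so 100% = DMSO level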
RPL19A GFP CP2 = RPL19A-GFP modulators in TOR pathway yeast, confirmation, cell-based, S. cerevisiae, flow cytometry, second cherry pick. shares compounds with LAP4-GFP MLPCN. S. cerevisiae RPL19A-GFP strain, 3 h; hits give low values; 100% means same as DMSO wells. GFP response vs DMSO, % at 10 µM. actives 3% (n = 590). AID 2623, 2010;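 active means under 65% GFP response relative to DMSO; inconclusive means yeast strain with under 70 measured events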;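 further: median GFP channel fluorescence per well over the all cells gate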
CIT2 GFP CP2 = modulators of CIT2-GFP expression in yeast, confirmation, flow cytometry, second cherry pick, single plex. shares compounds with LAP4-GFP MLPCN. S. cerevisiae CIT2-GFP strain, 3 h; DMSO control wells read 100%. GFP response vs DMSO, % at 10 µM. actives 8% (n = 590). AID 2624, 2010;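 active means GFP response vs DMSO above about 150%, limit read from the data; inconclusive means fewer than 70 events counted for a yeast strain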;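 further: median green fluorescence per well over all gated yeast cells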
AGP1 GFP CP2 = AGP1-GFP expression modulators, hit retest, confirmation, cell-based, flow cytometry, S. cerevisiae, cherry pick set 2; percent response vs DMSO, % at 10 µM; AID 2643, 2010; S. cerevisiae AGP1-GFP strain, 3 h; shares compounds with LAP4-GFP MLPCN; 590 tested, under 10 active;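 active means over 150 percent of DMSO response; inconclusive means yeast strain measured with under 70 events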;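 further: median GFP channel fluorescence over all cells without mother daughter split; sample median GFP divided by mean DMSO control so 100% equals DMSO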
s288c autofluor = compound autofluorescence in yeast s288c, dose response, artefact control for yeast TOR pathway GFP screen, s288c strain | S. cerevisiae s288c, 520 nm autofluorescence, flow cytometry, 3 h; hits give high values; zero means same as solvent-only cells | 610 tested, under 10 active | fluorescence change (kMESF span) at 33 µM | shares compounds with LAP4-GFP MLPCN;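 active means fluorescence span over the dose series, or activity score, above about 33, limit read from the data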
The depositor's hits bear a star; ? = inconclusive; / = no result given; ! = not active in a repeat; [ ] = dose if it differs, or a comment.

SMILES | DSG3 Ab inh | AGP1-GFP MLPCN | MEP2 TOR yeast | CIT2-GFP yeast | LAP4-GFP MLPCN | RPL19A TOR yeast | others
Cc1ccc(/C=C2\C(=O)NC(=S)N(c3ccccc3F)C2=O)s1 | 97.0 | 61.8 | 90.7 | 59.8 | 82.9 | 56.1 | LAP4 cherry2=110.6;MEP2 cherry2=126.5;RPL19A GFP CP2=64.5*;CIT2 GFP CP2=69.0;AGP1 GFP CP2=67.6;s288c autofluor=-0.81
CN(C)[C@@H]1C(=O)C(C(N)=O)=C(O)[C@@]2(O)C(=O)C3=C(O)c4c(O)cccc4[C@@](C)(O)[C@H]3[C@H](O)[C@@H]12 | 44.9*! | 79.4 | 97.9 | 72.0 | 126.9 | 89.0
COc1ccc(N2C(=O)/C(=C/c3cccs3)C(=O)NC2=S)cc1 | 108.0 | 68.8 | 76.5 | 84.3 | 89.9 | 62.9 | LAP4 cherry2=111.5;MEP2 cherry2=128.1;RPL19A GFP CP2=63.5*;CIT2 GFP CP2=72.4;AGP1 GFP CP2=64.4;s288c autofluor=-0.5
O=C1NC(=O)N(CCc2ccc(F)cc2)C(=O)/C1=C/c1cccs1 | 108.1 | 86.1 | 99.6 | 72.9 | 171.8* | 88.1 | s288c autofluor=0
COc1ccc(CC(C)NCCC(c2ccccc2)c2ccccc2)cc1 (stereo not drawn) | 120.8 | 109.5 | 105.2 | 106.3 | 103.8 | 105.6
O=C(c1ccc(F)c([N+](=O)[O-])c1)N1CC2CC(C1)c1cccc(=O)n1C2 (stereo not drawn) | 97.7 | 96.9 | 105.6 | 124.3 | 88.5 | 100.2
CCOC(=O)C1CCN(/C=C2/C(=O)NC(=S)N(c3ccccc3F)C2=O)CC1 | 91.1 | 101.9 | 103.1 | 103.6 | 90.5 | 109.5
CN1C2CCC1CC(OC(=O)c1ccc([N+](=O)[O-])cc1)C2 (stereo not drawn) | 97.1 | 108.0 | 106.6 | 100.3 | 96.6 | 101.7
O=C(c1ccccc1)c1ccc(N=Nc2c(O)[nH]c(=O)[nH]c2=O)cc1 | 69.5* | 11.6 | 226.5*[may fluoresce violet] | ? | 74.8 | 100.4
Cc1cc(N=Nc2ccccc2C)ccc1N | 88.8 | 88.2 | 92.9 | 78.1 | 138.3 | 87.5
Nc1ccc(N=Nc2ccccc2)cc1 | 103.6 | 75.6 | 93.9 | 71.4 | 190.0* | 89.6
CCOC(=O)NC1CCc2cc(OC)c(OC)c(OC)c2-c2ccc(OC)c(=O)cc21 (stereo not drawn) | 86.1 | / | / | / | / | /
Clc1cc(I)cc(Cl)c1NC1=NCCN1 | 98.0 | 86.5 | 94.9 | 79.1 | 101.6 | 96.6
COc1ccc(OC(=O)N(C)C[C@@H]2OCc3cnnn3CCCC(=O)N([C@@H](C)CO)C[C@@H]2C)cc1 | 92.5 | / | / | / | / | /
CCC(=NC1CC1)c1c(O)n(-c2ccc(OC)cc2)c(=O)[nH]c1=O | 98.9 | 104.6 | 106.9 | 107.3 | 102.7 | 104.8
C[C@@H]1CCC2[C@@H](C)C(=O)O[C@@H]3OC4(C)CCC1[C@@]23OO4 (stereo partly drawn) | / | 93.5 | 99.2 | 92.7 | 90.9 | 97.5
O=C(O)c1cccc2c1NC(C(=O)O)C1CC(Sc3ccccc3[N+](=O)[O-])C(Cl)C21 (stereo not drawn) | 73.2* | 100.4 | 100.0 | 95.7 | 102.3 | 96.6
CN(C)[C@@H]1C(=O)C(C(N)=O)=C(O)[C@@]2(O)C(=O)C3=C(O)c4c(O)cccc4[C@@](C)(O)C3C[C@@H]12 (stereo partly drawn) | 109.3 | 93.3 | 122.9 | 110.0 | 128.5 | 106.8
COc1cc2c(c(OC)c1OC)-c1ccc(SC)c(=O)cc1C(N)CC2 (stereo not drawn) | 119.7 | / | / | / | / | /
FC(F)(F)c1ccc(CNCCc2ccc3c(c2)OCO3)cc1 | 82.6* | 101.7 | 109.0 | 98.9 | 95.5 | 107.8
COc1cccc(CC(=O)N2CCN(Cc3cccc(Cl)c3)CC2)c1 | -53.0* | 100.5 | 111.3 | 98.4 | 106.8 | 105.4
CCC(=NCCCN(C)C)c1c(O)n(-c2ccc(OC)cc2)c(=O)[nH]c1=O | / | 107.9 | 100.0 | 92.1 | 155.9* | 81.8 | LAP4 cherry2=100.2;MEP2 cherry2=106.5;RPL19A GFP CP2=100.6;CIT2 GFP CP2=100.1;AGP1 GFP CP2=98.6
Cc1ccc(/C=C2\C(=O)NC(=S)N(c3ccc(F)cc3)C2=O)s1 | 92.9 | 81.1 | 95.7 | 65.7 | 237.4* | 80.7 | LAP4 cherry2=199.0*;MEP2 cherry2=119.8;RPL19A GFP CP2=91.6;CIT2 GFP CP2=115.3;AGP1 GFP CP2=98.4;s288c autofluor=-0.2
CN1[C@@H]2CC[C@H]1CC(OC(=O)C1C=Nc3ccccc31)C2 (stereo partly drawn) | 112.1 | 110.4 | 177.3* | 105.8 | 185.7* | 82.5
O=C1NC(=O)N(CCC2=CCCCC2)C(=O)/C1=C\c1cccs1 | 115.1 | 83.3 | 85.3 | 75.6 | 122.7 | 94.2
CC1(CCO)C(=O)NC(=S)NC1=O | 93.1 | / | / | / | / | /
CC12CC(O)C3C(CCC4=CC(=O)CCC43C)C1CCC2=O (stereo not drawn) | 114.2 | / | / | / | / | /
C=CCN1C(=O)/C(=C/c2cccs2)C(=O)NC1=S | 98.3 | 71.8 | 81.1 | 49.1 | 204.2* | 79.0 | LAP4 cherry2=111.5;MEP2 cherry2=136.4;RPL19A GFP CP2=67.7;CIT2 GFP CP2=69.0;AGP1 GFP CP2=61.5;s288c autofluor=-1.1
C=CCCC1(C(C)C)C(=O)NC(=S)NC1=O | 101.5 | / | / | / | / | /
COc1cc(C=NNC(=S)Nc2ccc(S(=O)(=O)N3CCCCC3)cc2)cc(OC)c1OC | 99.7 | / | / | / | / | /
